Data taken from the supplement of paper PMC4466140.

B1: unnamed (peptide)
chain: PSRRDSLSIPRAVDA
B2: unnamed (peptide)
chain: VNFRRIPTGPDSPPT

Each binder was assayed against CaNbp2 (assay: SPOT peptide array binding signal intensity (averaged, normalized) (arbitrary units (background-subtracted, floor 0; scale differs between SH3 domains)); higher = stronger binding of the SH3 domain to the peptide).
Method in brief: (§1)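 SH3 domains from four yeast species were expressed as GST fusions in E. coli BL21(DE3) and purified on glutathione Sepharose. Each was incubated at 10 μg/ml overnight at 4°C in TBS-based blocking buffer on cellulose membranes bearing synthetic 15-mer peptides, in which serines replaced cysteines. Bound protein was detected with anti-GST antibody, an HRP anti-mouse secondary and luminol, then imaged and quantified with Genespotter. The binding signal is the normalized, background-subtracted spot intensity averaged over replicates, in arbitrary units that are not the same from one domain to another.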

Binder | SPOT peptide array binding signal intensity
B1 | 28.5
B2 | 113

What follows are binders tested against CaRvs167 in the same assay as above.
Method in brief: as §1

Binder | SPOT peptide array binding signal intensity
B1 | 0.5
B2 | 1.33

The binders below were run against CaRvs167-3 in the same assay as above.
Method in brief: as §1

Binder | SPOT peptide array binding signal intensity
B1 | 1
B2 | 115

Each binder was assayed against CaSho1 in the same assay as above.
Method in brief: as §1

Binder | SPOT peptide array binding signal intensity
B1 | 8
B2 | 94.5

Each binder was assayed against CaSla1-D1-D2 in the same assay as above.
Method in brief: as §1

Binder | SPOT peptide array binding signal intensity
B1 | ≤ 0
B2 | ≤ 0

What follows are binders tested against CaSla1-D3 in the same assay as above.
Method in brief: as §1

Binder | SPOT peptide array binding signal intensity
B1 | 1.25
B2 | ≤ 0

What follows are binders tested against ScAbp1 in the same assay as above.
Method in brief: as §1

Binder | SPOT peptide array binding signal intensity
B1 | ≤ 0
B2 | 4

The binders below were run against ScBbc1 in the same assay as above.
Method in brief: as §1

Binder | SPOT peptide array binding signal intensity
B1 | 8.5
B2 | 2

Each binder was assayed against ScBem1-D1 in the same assay as above.
Method in brief: as §1

Binder | SPOT peptide array binding signal intensity
B1 | 57
B2 | ≤ 0

The binders below were run against ScBzz1-D1 in the same assay as above.
Method in brief: as §1

Binder | SPOT peptide array binding signal intensity
B1 | 22
B2 | 6

What follows are binders tested against ScBzz1-D2 in the same assay as above.
Method in brief: as §1

Binder | SPOT peptide array binding signal intensity
B1 | 19
B2 | 8.5

Each binder was assayed against ScCyk3 in the same assay as above.
Method in brief: as §1

Binder | SPOT peptide array binding signal intensity
B1 | 2
B2 | 1.5

The binders below were run against ScFus1 in the same assay as above.
Method in brief: as §1

Binder | SPOT peptide array binding signal intensity
B1 | ≤ 0
B2 | 30

These binders were tested against ScHof1 in the same assay as above.
Method in brief: as §1

Binder | SPOT peptide array binding signal intensity
B1 | ≤ 0
B2 | 0.5

Each binder was assayed against ScHse1 in the same assay as above.
Method in brief: as §1

Binder | SPOT peptide array binding signal intensity
B1 | ≤ 0
B2 | 278

These binders were tested against ScLsb1 in the same assay as above.
Method in brief: as §1

Binder | SPOT peptide array binding signal intensity
B1 | ≤ 0
B2 | ≤ 0

The binders below were run against ScLsb2 in the same assay as above.
Method in brief: as §1

Binder | SPOT peptide array binding signal intensity
B1 | 3.5
B2 | ≤ 0

Each binder was assayed against ScLsb3 in the same assay as above.
Method in brief: as §1

Binder | SPOT peptide array binding signal intensity
B1 | 4
B2 | 79

The binders below were run against ScLsb4 in the same assay as above.
Method in brief: as §1

Binder | SPOT peptide array binding signal intensity
B1 | 11.5
B2 | 11

Each binder was assayed against ScMyo3 in the same assay as above.
Method in brief: as §1

Binder | SPOT peptide array binding signal intensity
B1 | 0.5
B2 | ≤ 0

What follows are binders tested against ScMyo5 in the same assay as above.
Method in brief: as §1

Binder | SPOT peptide array binding signal intensity
B1 | 4.5
B2 | ≤ 0

These binders were tested against ScNbp2 in the same assay as above.
Method in brief: as §1

Binder | SPOT peptide array binding signal intensity
B1 | 1
B2 | 35.5

Each binder was assayed against ScPex13 in the same assay as above.
Method in brief: as §1

Binder | SPOT peptide array binding signal intensity
B1 | 1
B2 | 22.8

What follows are binders tested against ScRvs167 in the same assay as above.
Method in brief: as §1

Binder | SPOT peptide array binding signal intensity
B1 | ≤ 0
B2 | 0.167

The binders below were run against ScSho1 in the same assay as above.
Method in brief: as §1

Binder | SPOT peptide array binding signal intensity
B1 | 14
B2 | 96.5

What follows are binders tested against ScSla1-D1-D2 in the same assay as above.
Method in brief: as §1

Binder | SPOT peptide array binding signal intensity
B1 | ≤ 0
B2 | ≤ 0

What follows are binders tested against ScSla1-D3 in the same assay as above.
Method in brief: as §1

Binder | SPOT peptide array binding signal intensity
B1 | 22.2
B2 | 2.5

These binders were tested against SpAbp1-D1 in the same assay as above.
Method in brief: as §1

Binder | SPOT peptide array binding signal intensity
B1 | 8
B2 | ≤ 0

The binders below were run against SpBbc1 in the same assay as above.
Method in brief: as §1

Binder | SPOT peptide array binding signal intensity
B1 | 3
B2 | ≤ 0

The binders below were run against SpBzz1-D1 in the same assay as above.
Method in brief: as §1

Binder | SPOT peptide array binding signal intensity
B1 | 116
B2 | 50

What follows are binders tested against SpBzz1-D2 in the same assay as above.
Method in brief: as §1

Binder | SPOT peptide array binding signal intensity
B1 | 1.5
B2 | 0.25

The binders below were run against SpCyk3 in the same assay as above.
Method in brief: as §1

Binder | SPOT peptide array binding signal intensity
B1 | 3.5
B2 | ≤ 0

These binders were tested against SpHof1 in the same assay as above.
Method in brief: as §1

Binder | SPOT peptide array binding signal intensity
B1 | 1.25
B2 | 178

The binders below were run against SpHof1-2 in the same assay as above.
Method in brief: as §1

Binder | SPOT peptide array binding signal intensity
B1 | 0.5
B2 | 6

Each binder was assayed against SpHof1-3 in the same assay as above.
Method in brief: as §1

Binder | SPOT peptide array binding signal intensity
B1 | 1
B2 | 0.75

Each binder was assayed against SpHse1 in the same assay as above.
Method in brief: as §1

Binder | SPOT peptide array binding signal intensity
B1 | 21.2
B2 | 192

The binders below were run against SpLsb1 in the same assay as above.
Method in brief: as §1

Binder | SPOT peptide array binding signal intensity
B1 | ≤ 0
B2 | ≤ 0

Each binder was assayed against SpLsb4 in the same assay as above.
Method in brief: as §1

Binder | SPOT peptide array binding signal intensity
B1 | ≤ 0
B2 | 27.5

What follows are binders tested against SpMyo1 in the same assay as above.
Method in brief: as §1

Binder | SPOT peptide array binding signal intensity
B1 | ≤ 0
B2 | 2.5

These binders were tested against SpNbp2 in the same assay as above.
Method in brief: as §1

Binder | SPOT peptide array binding signal intensity
B1 | ≤ 0
B2 | 14.5

The binders below were run against SpPex13 in the same assay as above.
Method in brief: as §1

Binder | SPOT peptide array binding signal intensity
B1 | ≤ 0
B2 | ≤ 0

The binders below were run against SpRvs167 in the same assay as above.
Method in brief: as §1

Binder | SPOT peptide array binding signal intensity
B1 | 1.33
B2 | 10.7

Each binder was assayed against SpSla1-D1-D2 in the same assay as above.
Method in brief: as §1

Binder | SPOT peptide array binding signal intensity
B1 | 2
B2 | ≤ 0

What follows are binders tested against SpSla1-D3 in the same assay as above.
Method in brief: as §1

Binder | SPOT peptide array binding signal intensity
B1 | 1
B2 | ≤ 0

These binders were tested against AgAbp1 in the same assay as above.
Method in brief: as §1

Binder | SPOT peptide array binding signal intensity
B2 | ≤ 0

Each binder was assayed against AgBbc1 in the same assay as above.
Method in brief: as §1

Binder | SPOT peptide array binding signal intensity
B2 | 2.5

Each binder was assayed against AgBem1-D1 in the same assay as above.
Method in brief: as §1

Binder | SPOT peptide array binding signal intensity
B2 | 13

These binders were tested against AgBzz1-D1 in the same assay as above.
Method in brief: as §1

Binder | SPOT peptide array binding signal intensity
B2 | 23

The binders below were run against AgBzz1-D2 in the same assay as above.
Method in brief: as §1

Binder | SPOT peptide array binding signal intensity
B2 | 258

Each binder was assayed against AgCyk3 in the same assay as above.
Method in brief: as §1

Binder | SPOT peptide array binding signal intensity
B2 | ≤ 0

What follows are binders tested against AgFus1 in the same assay as above.
Method in brief: as §1

Binder | SPOT peptide array binding signal intensity
B2 | 45

What follows are binders tested against AgHof1 in the same assay as above.
Method in brief: as §1

Binder | SPOT peptide array binding signal intensity
B2 | 6

The binders below were run against AgHse1 in the same assay as above.
Method in brief: as §1

Binder | SPOT peptide array binding signal intensity
B2 | 132

These binders were tested against AgLsb1 in the same assay as above.
Method in brief: as §1

Binder | SPOT peptide array binding signal intensity
B2 | 0.5

What follows are binders tested against AgLsb4 in the same assay as above.
Method in brief: as §1

Binder | SPOT peptide array binding signal intensity
B2 | 5

The binders below were run against AgMyo5 in the same assay as above.
Method in brief: as §1

Binder | SPOT peptide array binding signal intensity
B2 | ≤ 0

The binders below were run against AgNbp2 in the same assay as above.
Method in brief: as §1

Binder | SPOT peptide array binding signal intensity
B2 | ≤ 0

These binders were tested against AgRvs167 in the same assay as above.
Method in brief: as §1

Binder | SPOT peptide array binding signal intensity
B2 | 3.17

The binders below were run against AgSho1 in the same assay as above.
Method in brief: as §1

Binder | SPOT peptide array binding signal intensity
B2 | 1

The binders below were run against AgSla1-D1-D2 in the same assay as above.
Method in brief: as §1

Binder | SPOT peptide array binding signal intensity
B2 | ≤ 0

These binders were tested against AgSla1-D3 in the same assay as above.
Method in brief: as §1

Binder | SPOT peptide array binding signal intensity
B2 | 0.5

Each binder was assayed against CaAbp1-D1 in the same assay as above.
Method in brief: as §1

Binder | SPOT peptide array binding signal intensity
B2 | ≤ 0

What follows are binders tested against CaAbp1-D2 in the same assay as above.
Method in brief: as §1

Binder | SPOT peptide array binding signal intensity
B2 | ≤ 0

Each binder was assayed against CaBbc1 in the same assay as above.
Method in brief: as §1

Binder | SPOT peptide array binding signal intensity
B2 | 6.75

Each binder was assayed against CaBem1-D1 in the same assay as above.
Method in brief: as §1

Binder | SPOT peptide array binding signal intensity
B2 | 6

Each binder was assayed against CaBzz1-D1 in the same assay as above.
Method in brief: as §1

Binder | SPOT peptide array binding signal intensity
B2 | 41

Each binder was assayed against CaBzz1-D2 in the same assay as above.
Method in brief: as §1

Binder | SPOT peptide array binding signal intensity
B2 | 16.5

The binders below were run against CaCyk3 in the same assay as above.
Method in brief: as §1

Binder | SPOT peptide array binding signal intensity
B2 | 6

Each binder was assayed against CaFus1 in the same assay as above.
Method in brief: as §1

Binder | SPOT peptide array binding signal intensity
B2 | 141

The binders below were run against CaHof1 in the same assay as above.
Method in brief: as §1

Binder | SPOT peptide array binding signal intensity
B2 | ≤ 0

These binders were tested against CaHse1 in the same assay as above.
Method in brief: as §1

Binder | SPOT peptide array binding signal intensity
B2 | 3.5

These binders were tested against CaLsb1 in the same assay as above.
Method in brief: as §1

Binder | SPOT peptide array binding signal intensity
B2 | ≤ 0

What follows are binders tested against CaLsb4 in the same assay as above.
Method in brief: as §1

Binder | SPOT peptide array binding signal intensity
B2 | 18.5

These binders were tested against CaMyo5 in the same assay as above.
Method in brief: as §1

Binder | SPOT peptide array binding signal intensity
B2 | 0.5
